Compounds with a hit are over-represented: about 10% of the library has one in this group of screens.
GPT2 inh = blocks human glutamate pyruvate transaminase 2 | hit rate 0.25% among 100,000 | AID 1671188 | Recombinant GPT2, coupled pyruvate oxidase/HRP Amplex Red fluorescence | Potency, µM (titrated, usually from 57.7 µM), usual class: inhibitors; note: nearly all actives have a fitted effect of over 60% in size
Target sequence (Q8TD30 whole entry, looked up): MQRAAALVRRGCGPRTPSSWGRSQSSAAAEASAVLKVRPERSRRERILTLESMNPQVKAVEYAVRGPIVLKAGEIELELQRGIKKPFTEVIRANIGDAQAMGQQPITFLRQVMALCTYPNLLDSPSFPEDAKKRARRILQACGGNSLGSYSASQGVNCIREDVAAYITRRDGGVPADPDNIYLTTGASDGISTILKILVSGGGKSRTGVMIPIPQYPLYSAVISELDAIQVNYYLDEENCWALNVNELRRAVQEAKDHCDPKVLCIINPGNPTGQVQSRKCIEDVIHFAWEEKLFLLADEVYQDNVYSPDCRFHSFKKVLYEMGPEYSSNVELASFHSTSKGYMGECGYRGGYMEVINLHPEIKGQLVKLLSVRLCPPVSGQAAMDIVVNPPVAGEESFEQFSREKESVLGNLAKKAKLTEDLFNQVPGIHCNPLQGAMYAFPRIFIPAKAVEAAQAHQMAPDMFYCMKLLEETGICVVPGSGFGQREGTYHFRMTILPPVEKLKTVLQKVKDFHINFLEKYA
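Inhibition is scored from Amplex Red fluorescence generated when pyruvate oxidase and HRP act on pyruvate released by GPT2. Reactions contain 10ng/uL enzyme, 250uM a-KG and 2mM L-alanine and run 30 min at room temperature.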
HEK cytotox = cytotoxic compounds in HEK 293 cells. hit rate 6.6% among 94,000. HEK 293 viability, ATP luminescence (CellTiter-Glo), 48-72 h. Potency, µM (doses to about 115 µM), actives largely listed as inhibitors. AID 1345083; note: nearly all actives have a fitted effect of over 60% in size
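Pintool-delivered compounds were incubated with HEK 293 cells (250 cells/well) at 37 degree Celsius for 48 or 72 hr. ATP-dependent luminescence (CellTiter-Glo) then reported remaining viable cells.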
Luciferase inh = inhibitors of firefly (Photinus pyralis) luciferase; P08659; purified P. pyralis luciferase, luminescence, biochemical; Potency, µM (series often up to 115 µM), usual class: inhibitors; hit rate 2.5% among 76,000; AID 1347043; note: nearly all actives have a fitted effect of over 65% in size
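Biochemical qHTS: compound (6-point titration) added to 10uM D-luciferin plus 10uM ATP in Tris acetate pH 7.5 buffer with Mg, Tween-20 and BSA, then purified enzyme at 10nM; light output imaged.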
NPR1 antag = antagonists of human natriuretic peptide receptor Npr1 | HEK293 hNpr1 GloSensor cGMP, ANP-stimulated luminescence | P16066 | hit rate 1.6% among 76,000 | AID 1347048 | Potency, µM (doses to about 46.3 µM), usual class: inhibitors; calls by dose curve; note: nearly all actives have a fitted effect of over 60% in size
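Compound pre-incubated 30 min at room temperature on GloSensor-loaded HEK293 cells stably carrying hNpr1 and the pGS-40F cGMP biosensor. Stimulation uses hNppA at 0.1 nM final; luminescence is taken at baseline and 20 min post-agonist.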
NIH3T3 tox = kills NIH 3T3 cells | NIH 3T3 viability, CellTiter-Glo ATP luminescence, 48-72 h | AID 1345082 | hit rate 4.3% among 94,000 | Potency, µM (titrated, usually from 96.7 µM), hits mostly inhibitors; note: nearly all actives have a fitted effect of over 55% in size
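Cells were seeded at 400 per well, treated with pin-transferred compound, and kept 48 or 72 hr at 37 °C before CellTiter-Glo addition and luminescence imaging of cellular ATP.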
Hits are given with their value; n = inactive; u = inconclusive; x = no result shown; ! = not confirmed by another sample; [ ] = dose if it differs, or a comment. Unless noted, calls come from the whole dose curve; as a rule, active = well fitted curve in the direction sought with a large enough effect; inconclusive = small, poorly fitted or top-dose-only effect, or another doubt; inactive = no such curve, though single readings can be large; an effect the other way counts as inactive or inconclusive.

SMILES	GPT2 inh	HEK cytotox	Luciferase inh	NPR1 antag	NIH3T3 tox
Cc1ccc(C2Cn3cnc(C(=O)N4CCC(C(=O)NCc5cccc(F)c5)CC4)c3CO2)cc1 (centres undefined)	n	n	50.1µM	n	n
CC(=O)Nc1ccc(CC(=O)N2CCc3c(nc4cc(-c5ccccc5Cl)[nH]n4c3=O)C2)cc1	n	n	u	n	n
Cc1ccc(-c2c(C(=O)NCCCc3ccccc3)nc3sccn23)cc1	n	18µM	x	x	28µM
O=C(/C=C/c1ccc(O)c(O)c1)O[C@H]1[C@H](OC2CCCCC2O)O[C@H](CO)[C@@H](O)[C@@H]1O (some centres undefined)	4.5µM	x	x	x	x
OCC1CN(Cc2cc(F)cc(Br)c2)CC12CCNCC2 (centres undefined)	n	32µM	n	n	u
O=C(Nc1cnc(-c2ccc(C(F)(F)F)cc2)nc1)C1CCOC1 (centres undefined)	n	u	18µM	n	u
O=C(NC[C@H]1Cn2c(-c3ccc(F)cc3)cnc2CO1)c1ccc(Cl)cc1	n	89µM	u	18µM	u
COc1ccc(CN2CCCC(c3cc(=O)[nH]c(C)n3)C2)c(OC)c1C (centres undefined)	n	45µM	n	n	u
Cc1noc([C@@H]2CC(F)(F)CN2C(=O)c2nn(C)c3ccccc23)n1	n	n	n	n	n
C[S+](=O)([O-])N1CCC(Cn2ccc3c(N4CCOCC4)nc(-c4cccnc4)cc32)CC1	n	n	n	n	7.1µM
O=C1CCCCC(CNC(=O)C2CC2)N1 (centres undefined)	n	n	n	n	n
O=C1CCC[C@H]2C3CC(CN(c4nc5ccccc5s4)C3)CN12 (some centres undefined)	u	n	n	n	n
COc1ccccc1-c1cc(C(=O)Nc2ccc(C)cc2)nn2cnnc12	n	35µM	x	x	n
COC(=O)[C@@H]1Cc2c([nH]c3ccccc23)[C@H]2C[C@@H](NCCN3CCOCC3)C[C@@H](c3ccc(F)cc3)N21	n	28.2µM	n	n	u
CN1c2cc(C(=O)Nc3ccc(OC(F)(F)F)cc3)ccc2C(=O)N2CCCC21 (centres undefined)	n	n	40µM	n	n
COc1ccccc1-c1cc(C(=O)NCCc2ccccc2)nn2cnnc12	n	u	x	x	n
N#Cc1ccc2nc([C@H]3CCN(Cc4ccccn4)C3)[nH]c2c1	n	100µM	u	n	63µM
CCNC(=O)N1CCC(Oc2ccc(-c3noc(-c4ccccc4)n3)cc2)C1 (centres undefined)	n	18µM	x	x	u
O=C(C1CCCN(Cc2cccc(-c3cccs3)c2)C1)N1CCOCC1 (centres undefined)	n	u	x	x	n
COc1ccc(F)cc1-c1cccc(C(=O)NCC(=O)NCc2ccc(C(F)(F)F)cc2)c1	x	40µM	x	x	40µM
O=C(NC1CCCc2c1[nH]c1ccc(F)cc21)c1ccncc1 (centres undefined)	u	u	n	n	u
COc1ccc(C2Cn3cnc(C(=O)N4CCC(C(=O)NCCc5ccccc5)CC4)c3CO2)cc1 (centres undefined)	n	n	n	n	n
O=C(C1CC1)N1CCC(c2noc(-c3cccnc3)n2)C1 (centres undefined)	n	n	n	n	n
CN(C)c1cccc(C(=O)NC2CCN(c3cc(-c4ccc(F)cc4)[nH]n3)CC2)c1	n	u	35µM	u	u
CCC1=C(C(=O)OC)C(c2ccccc2Cl)N2C(CC(=O)NCC3CC3)=CSC2=N1 (centres undefined)	u	u	n	u	n
SMILES	GPT2 inh	HEK cytotox	Luciferase inh	NPR1 antag	NIH3T3 tox
COc1ccc(-c2cc(N3CCN(C(=O)c4ccccc4Br)CC3)n[nH]2)cc1	n	u	n	u	u
Cc1ccc2c(C(=O)NC3CCN(C)CC3)cc(NC(=O)C3CCC3)cc2n1	n	n	n	n	n
COc1ccc(-c2cnc3n[nH]c(-c4ccc(F)cc4C)c3n2)cc1OC	n	28µM	n	n	28µM
O=C(C1CC1)N1CCCC(c2nn(-c3ccc(Cl)cc3)c(=O)[nH]2)C1 (centres undefined)	n	n	n	n	n
COc1ccccc1N1CCN([C@H]2[C@@H]3OC[C@@H](O3)[C@@H](NC(=O)Nc3ccc(F)cc3)[C@@H]2O)CC1	n	n	n	n	n
CC[C@H]1CN(S(=O)(=O)c2c(C)noc2C)CC[C@H]1CC(=O)N1CCOCC1	n	n	n	n	n
C#CCNC(=O)C[C@@H]1c2nc(NC(=O)c3ccc(C(C)(C)C)cc3)sc2C[C@@H]2[C@](C)(CO)[C@H](O)CC[C@]21C	n	u	35µM	n	32µM
CC(C)CNC(=O)c1coc(COc2ccc3c(c2)C(c2cccc(F)c2)N(C(=O)C2CC2)CC3)n1 (centres undefined)	n	14µM	n	u	13µM
COc1ccc(Cn2c3c(c(=O)n2Cc2ccccc2)CCN(C(=O)c2ccnn2C)C3)cc1	n	n	n	n	35µM
O=C(COc1ccc(Cl)cc1Cl)N1CCCCC1c1ccccn1 (centres undefined)	n	44.7µM	u	u	u
COc1ccc(-c2cc(C(=O)NCc3ccc(Cl)cc3)c3cnn(C)c3n2)cc1	n	u	x	x	u
FC(F)(F)c1cccc(C2=NOC3(CCCN(Cc4cccs4)C3)C2)c1 (centres undefined)	n	u	n	n	35µM
Cc1ccc(CNC(=O)C2(CCO)CC23CCOCC3)o1 (centres undefined)	n	n	n	n	n
CC1(CNc2ccccc2)COc2ccc(C(=O)NCCOc3ccccc3)cc2N1 (centres undefined)	n	40µM	u	u	32µM
COc1ccc(NC(=O)c2cc(C(C)(C)C)nc3c2cnn3C)cc1	n	63µM	x	x	u
O=C1[C@H]2CN(Cc3ccc(F)c(Cl)c3)C[C@H]2C(=O)N1CCc1ccccc1	n	u	n	n	u
Cc1ccccc1C(=O)NC[C@@H]1CC[C@H]2C[C@@H]1C2(C)C	n	u	n	n	u
Cc1ccc(C(=O)N2CCCC2c2nc(CCOCC3CC3)no2)cn1 (centres undefined)	n	n	n	n	n
O=C(c1c(-c2ccccc2)cc(=O)n2c1CCC2)N1CCN(c2ccccc2F)CC1	n	u	x	x	n
COCCN1Cc2ccc(NCc3ccccc3)nc2C(C)(C(=O)NC2CCOCC2)C1 (centres undefined)	u	u	n	n	u
C[S+](=O)([O-])NCCNC(=O)c1cccc(-c2ccc(C(F)(F)F)cc2)c1	n	u	x	x	u
O=C(c1ccc2nc[nH]c2c1)N1CCCN(c2cc(-c3ccc(Br)cc3)[nH]n2)CC1	n	u	n	n	n
CC(C)(C)C(=O)NCCNC(=O)c1ccc(-c2cccc(C(F)(F)F)c2)cc1	x	28.2µM	x	x	u
O=C(CN1CC2CC(C1)[C@H]1CCCC(=O)N1C2)NCC1CC1 (some centres undefined)	n	n	n	n	n
COc1cc(OC)cc(C(=O)Nc2ccc(-c3nnc4n3CCCC4)cc2)c1	n	n	n	n	n
O=C(Nc1ccc(Cl)cc1)c1nc2c(o1)CCN(Cc1nccs1)CC2	n	u	22.4µM	2.24µM	u
c1cc(-c2ccco2)cc(-c2nc(C3CCOC3)no2)c1 (centres undefined)	n	n	45µM	n	u

Screening results as filed in PubChem.
